Screening data as filed in PubChem BioAssay.
Compounds with a hit are over-represented: about 3.5% of the library has one in this group of screens.
Bead autofluor = counter-screen for toxin protease inhibitors: compound fluorescence | compound autofluorescence counterscreen, microsphere flow cytometry; stronger effect = higher value | fluorescence intensity (concentration not given with the values) | hit rate 3.1% among 360,000 | AID 624483; in the data active = fluorescence intensity above about 16000; inconclusive = no clear call, values can overlap the other calls
BoNT A protease = inhibitors of Botulinum neurotoxin A light chain protease; AID 588499; inhibition, % at 10 µM; multiplex microsphere protease substrate cleavage, flow cytometry; hit rate 0.17% among 360,000
BoNT-F LC inh = inhibitors of Botulinum neurotoxin F light chain protease; Multiplex microsphere protease cleavage assay, flow cytometry; inhibition, % at 10 µM; hit rate 0.22% among 360,000; AID 588497; in the data active = inhibition above about 35%, passing the limit was not always enough; inconclusive = no clear call, values can overlap the other calls
Anthrax LF inh2 = anthrax lethal factor protease inhibition; P15917; multiplex microsphere protease cleavage assay, LF; inhibition, % at 10 µM; hit rate 0.12% among 360,000; AID 588501
BH1578 lux ind = induces V. cholerae light production without autoinducers | V. cholerae BH1578 lux reporter, luminescence, 6 h | activation, % at 18.7 µM | hit rate 0.16% among 350,000; in the data active = activation mostly above about 9.7%, no sharp cut-off; inconclusive = no clear call, values can overlap the other calls; inactive = mostly below about 3.7%
Large screens that a line does not name were inactive. Cut-off read from the data, not from the text of the source, unless noted: active = inhibition above about 30%; inconclusive = no clear call, values can overlap the other calls; inactive = below that.

O=C(O)C1CCc2nc(NCc3ccccc3)nc(NCc3ccccc3)c2C1 (configuration not stated)	none
CC1=C(C(=O)N2CCOCC2)CC(CC(=O)NCCc2ccccn2)C(=O)N1Cc1ccc(C(C)(C)C)cc1 (configuration not stated)	none
COc1ccc2c(c1)C(=O)N(c1ccc(C)cc1)C(=O)C2	none
Cc1ccc(Cl)c(OCC(=O)NC2CCN(Cc3ccccc3)CC2)c1	Bead autofluor inconclusive
CCCCOC(=O)CCN1C(=O)/C(=C2\SC(=S)N(CCC(=O)OCCCC)C2=O)SC1=S	BoNT A protease 30.5
CCc1ccccc1-n1c(-c2ccncc2)n[nH]c1=S	Bead autofluor 22962
Cc1ccc(CSCCNC(=O)CSCc2ccc([N+](=O)[O-])cc2)cc1	Bead autofluor 20785
O=C(CNC(=O)c1ccccc1F)NC1CC1	Bead autofluor 19571, BoNT A protease inconclusive
Cc1nn(C(C)c2n[nH]c(=S)n2-c2ccc(F)cc2)c(C)c1[N+](=O)[O-] (configuration not stated)	Bead autofluor 17161
CCOC(=O)c1cc(-c2ccc(OC)cc2)nc2c1c(C)nn2CCC#N	Bead autofluor 20850, BoNT A protease inconclusive
COc1ccc2c(C)cc(SCC(=O)NC3CCCC3)nc2c1	none
CC1CCN(CCCNC(=O)C2CCN(S(=O)(=O)N3CCC4(CC3)OCCO4)CC2)CC1	none
Cc1ccc(C(=O)CSc2n[nH]c(C)n2)cc1	none
CCOC(=O)C1CCN(C(=O)c2sc3nc(C)nc(N4CCC(C)CC4)c3c2C)CC1	Bead autofluor 21764
COc1ccc(-c2nc(CS(=O)(=O)CC(=O)NCc3ccccc3OC)c(C)o2)cc1	none
CCn1cc(C(=O)O)c(=O)c2cc(F)c(N/N=C/c3ccccc3[N+](=O)[O-])cc21	none
COc1ccc(/C=C/C(=O)NCc2cnn(C)c2C)cc1COc1ccc(Br)cc1	Bead autofluor 23817
CCOC(=O)NC1Cc2ccccc2C1Sc1ccccn1 (configuration not stated)	none
CNC(=O)c1cc2cc(OC)ccc2oc1=O	Bead autofluor 21752
CC(=O)Oc1cc2c(cc1Cl)C(c1cccs1)CC1(CC(C)(C)NC(=S)N1)O2 (configuration not stated)	none
COCCn1c(-c2ccc(OC)cc2)nc2oc3cc(OC)ccc3c(=O)c2c1=O	Bead autofluor 20954
CCc1nc(N2CCC3(CC2)OCCO3)c2nnn(Cc3ccccc3)c2n1	none
Cn1c(=O)c2[nH]c(-c3cccnc3)nc2n(C)c1=O	Bead autofluor 21912
COC(=O)c1c(NS(=O)(=O)c2cccs2)sc2c1CCCC2	Bead autofluor 25083
COc1ccc(Cn2c(N)c(S(=O)(=O)c3cccs3)c3nc4ccccc4nc32)cc1	none
Cn1c(=O)oc2cc(S(=O)(=O)NCCC(=O)NCCc3ccc(Cl)cc3)ccc21	Bead autofluor 19293
Cc1c(Cl)cccc1NC(=O)CCC(=O)NNC(=O)c1ccco1	Bead autofluor 16503
CCOC(=O)C1C(c2ccccc2Cl)NC(=O)N(C)C1(O)C(F)(F)F (configuration not stated)	Bead autofluor 16952
CC1=C(C(=O)Nc2ccccc2)C(c2cccnc2)n2nc(-c3cccnc3)nc2N1 (configuration not stated)	Bead autofluor 22749
O=C(CC(=O)c1ccccc1)Nc1cccnc1Cl	none
COc1cc(-c2noc(CCCC(=O)NC3CCCCC3)n2)cc(OC)c1OC	Bead autofluor 17180, BoNT A protease inconclusive
CC(C)N1C(=O)CCC1C(=O)NCCc1ccccc1 (configuration not stated)	Bead autofluor 23958
CCc1ccc(N/C(SCc2ccccc2C)=C(/C#N)C(=O)NCc2ccco2)cc1	Bead autofluor 17346
CCn1c(NC(=O)c2ccc(F)cc2)c2ccccc2nc1=O	Bead autofluor 19832
COc1ccc(S(=O)(=O)NC(C)c2ccc3c(c2)OCCO3)cc1 (configuration not stated)	none
Cc1oc(C(=O)O)cc1COc1ccc2c3c(c(=O)oc2c1)CCC3	Bead autofluor 20992, BoNT A protease inconclusive
CCN(CC)c1ccc(C=Nc2cccnc2Cl)c(O)c1	none
COC(=O)c1ccc2[nH]ccc2c1	none
COC(=O)c1ccc(CN2C(=O)C(C)N(C(=O)c3c(F)cccc3F)c3ccccc32)cc1 (configuration not stated)	none
CCOC(=O)Cc1csc(NC(=O)Nc2cccc(OC)c2)n1	none
O=C(O)CCc1ccc(-c2ccccc2)n1NC(=O)c1cccs1	none
CCC(=O)Nc1ccc(S(=O)(=O)NCCc2ccccc2)cc1	none (no result: Bead autofluor, BoNT A protease, BoNT-F LC inh, Anthrax LF inh2)
O=C(C[C@H]1C/C=C\CCC(=O)O[C@@H](c2ccccc2)CNC1=O)NCCO	none
O=[N+]([O-])c1ccc(O)c(/C=N/Nc2ccccn2)c1	BoNT-F LC inh 67
CC(=NC1CC1)C1=C(O)c2ccccc2C1=O	Bead autofluor 22929, BoNT A protease inconclusive
COc1ccccc1OCCCn1c(=O)oc2ccccc21	none
Cc1ccc(Oc2ncc(CN3CCOCC3)s2)cc1	none
COCCCn1c(C(C)C)nc2oc3cc(OC)ccc3c(=O)c2c1=O	Bead autofluor 20914
CC1(C)CC(=O)C(C(c2cccnc2)C2C(=O)CC(C)(C)CC2=O)C(=O)C1	Bead autofluor 22323
COc1ccc(N2CCN(C(=O)c3ccc(CNS(=O)(=O)c4ccc(C)cc4)cc3)CC2)cc1	none
O=C(Nc1ccc(Cl)c(S(=O)(=O)N2CCCCC2)c1)c1ccco1	none (no result: Bead autofluor, BoNT A protease, BoNT-F LC inh, Anthrax LF inh2)
C/C(=N\O)c1ccc(Cl)cc1Cl	none
COc1cc(C(=O)N2CCC(NC(=O)C(Cc3ccc(C)cc3)NC(C)=O)CC2)cc(OC)c1OC (configuration not stated)	Bead autofluor 22816
Cc1ccc(S(=O)(=O)Nc2ccc(NC(=O)CN3CCCCC3)c(Cl)c2)cc1	Bead autofluor 19818
S=C(c1ccc(Cl)cc1)N1CCN(Cc2ccccc2)CC1	none
COc1ccc(NS(=O)CCCc2ccccc2)cc1 (configuration not stated)	none (no result: BH1578 lux ind)
O=C(CN1C(=O)C(=O)N(Cc2ccccc2)C1=O)Nc1ccc(F)c(Cl)c1	none
Cc1n[nH]c(C)c1N1C(=O)c2cccc3c(N4CCCCCC4)ccc(c23)C1=O	Bead autofluor 20898
Cc1ccc(SCc2cc(=O)[nH]c(Nc3nc(C)c4cccc(C)c4n3)n2)cc1	Bead autofluor 22617
